Screens: PubChem BioAssay, several laboratories
aSyn UTR inh = 5' untranslated region of α-synuclein, MLPCN primary screen | hit rate 0.82% among 300,000 | alpha-synuclein 5'UTR reporter, inhibitor activity | inhibition, % (tested at 7.5 µM); in the data active means inhibition above about 60%; inconclusive means no clear call, values can overlap the other calls;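 further: H4 neuroglioblastoma cells stably carrying SNCA 5'UTR luciferase fusion; 0% = DMSO wells and 100% = positive control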
BaF3 tox = parental Ba/F3 viability inhibition as JAK2V617F counter-screen | CellTiter-Glo ATP luminescence | inhibition, % at 5.6 µM | hit rate 1.1% among 220,000;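 active means inhibition above a per-campaign cutoff, the mean inhibition of all tested compounds plus 3 SD, cut at about 27% in these data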;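 further: 0% = DMSO wells and 100% = JAK Inhibitor I control wells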
IEC-6 cytotox = IEC-6 cytotoxicity, counter-screen for KLF5 inhibitors. inhibition, % at 5 µM. AID 1825. luminescence viability. hit rate 0.78% among 290,000; in the data active means inhibition above about 22%;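 further: 0% = plate median of test compound wells and 100% = cytotoxic reference compound wells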
KLF5 inh = inhibitors of KLF5 expression; DLD-1 KLF5 promoter-luciferase reporter, luminescence; inhibition, % at 5 µM; hit rate 0.23% among 290,000; AID 1700;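 active means inhibition above a per-plate limit of that plate's mean compound inhibition plus 3 SD, cut at about 60% in these data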;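 further: 0% = DMSO wells and 100% = LY294002 at 200 µM; higher means less KLF5 promoter-driven luciferase light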
APP 5UTR inh = APP translation inhibition; SH-SY5Y APP 5'UTR-luciferase reporter, luminescence; inhibition, % at 2 µM; hit rate 0.82% among 190,000; AID 1285;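 active means inhibition above a set limit, derived from the sample mean plus 3 SD, cut at about 45% in these data; inconclusive means one replicate passes the limit while the other fails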
Ba/F3 V617F tox = loss of viability in JAK2V617F-driven Ba/F3 cells; AID 1446; inhibition, % at 5.6 µM; hit rate 1.1% among 220,000; Ba/F3 EpoR-JAK2V617F viability, ATP luminescence;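 active means inhibition above the campaign mean plus 3 SD over all tested compounds, cut at about 24% in these data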;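 further: cytokine-independent growth of Ba/F3 cells driven by EpoR plus mutant JAK2; 0% = DMSO-treated cells and 100% = JAK inhibitor I control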
* = called active by the depositor. An excerpt weighted towards active compounds, which were near 2.2% of everything screened.

What do the screens show for `Fc1c(F)c(-n2nnc3ccccc32)c(F)c(F)c1Cl`?
aSyn UTR inh: -10; IEC-6 cytotox: -5; KLF5 inh: -15

What do the screens show for `CCC(=O)Nc1ccc2c(c1)nc1n2CCN(C2CCCCC2)C1`?
aSyn UTR inh: -8; BaF3 tox: -3; IEC-6 cytotox: -4; KLF5 inh: -8; APP 5UTR inh: 2; Ba/F3 V617F tox: -4

What do the screens show for `CC1(C)Cc2c(c(-c3ccccc3)nc(N3CCOCC3)c2C(N)=O)CO1`?
aSyn UTR inh: 9; BaF3 tox: 0; IEC-6 cytotox: -2; KLF5 inh: -8; APP 5UTR inh: 66*; Ba/F3 V617F tox: -4

What do the screens show for `COC(=O)c1cc(S(=O)(=O)N2CCCCC2)c[nH]1`?
aSyn UTR inh: 11; IEC-6 cytotox: -2; KLF5 inh: -11

What do the screens show for `Cc1ccccc1C1c2[nH]c3ccccc3c2CCN1Cc1cccn1-c1ncccn1` (stereo unspecified)?
aSyn UTR inh: 10; BaF3 tox: 32*; IEC-6 cytotox: 7; KLF5 inh: 3; Ba/F3 V617F tox: 2

How did CCOC(=O)/C=C(\C)Sc1cc(=O)oc2ccccc12 do in these assays?
aSyn UTR inh: -7; BaF3 tox: 6; IEC-6 cytotox: 3; KLF5 inh: -14; APP 5UTR inh: -10; Ba/F3 V617F tox: 4

How did C=CCn1c(O)c(N=NC(=O)c2ccc3c(c2)OCO3)c2ccccc21 do in these assays?
aSyn UTR inh: -27; BaF3 tox: -1; IEC-6 cytotox: -2; KLF5 inh: -20; APP 5UTR inh: 50*; Ba/F3 V617F tox: -3

What do the screens show for `N/C(=N\OC(=O)c1ccc(Cl)cc1)c1ccccn1`?
aSyn UTR inh: 63*; BaF3 tox: 9; IEC-6 cytotox: 9; KLF5 inh: 56; APP 5UTR inh: -185; Ba/F3 V617F tox: 7

How did COc1ccccc1-c1c(-c2ccc(O)cc2O)n[nH]c1C(F)(F)F do in these assays?
aSyn UTR inh: -24; BaF3 tox: 45*; IEC-6 cytotox: 8; KLF5 inh: -20; Ba/F3 V617F tox: 48*

How did CCOc1ccc(C(CC(=O)O)NC(=O)C(CC)c2ccccc2)cc1 (stereo unspecified) do in these assays?
aSyn UTR inh: 17; IEC-6 cytotox: 6; KLF5 inh: -19

What do the screens show for `C=CCN(C(=O)CN1CCOCC1)c1nc(C)c(-c2ccccc2)s1`?
aSyn UTR inh: 3; BaF3 tox: 27*; IEC-6 cytotox: -12; KLF5 inh: -27; APP 5UTR inh: -21; Ba/F3 V617F tox: 6

What do the screens show for `COc1cc(NCCCCCCCN)c2ncccc2c1`?
aSyn UTR inh: 1; BaF3 tox: 37*; IEC-6 cytotox: 11; KLF5 inh: -13; APP 5UTR inh: -8; Ba/F3 V617F tox: 50*

What do the screens show for `CC(C)n1c(CN(C)Cc2ccccc2)nc2c1c(=O)n(C)c(=O)n2C`?
aSyn UTR inh: 64*; IEC-6 cytotox: 9; KLF5 inh: -22

Results for Cc1cccc(Cc2cnc(NC(=O)C3=NCCN3)s2)c1 ?
aSyn UTR inh: -3; BaF3 tox: 8; IEC-6 cytotox: -1; KLF5 inh: -2; APP 5UTR inh: 19; Ba/F3 V617F tox: 0

What do the screens show for `O=C(NCc1ccccn1)c1ccc(Cl)c(NC2=NC3CS(=O)(=O)CC3S2)c1` (stereo unspecified)?
aSyn UTR inh: 9; IEC-6 cytotox: -6; KLF5 inh: -59

What do the screens show for `CC(C)NC(=O)c1ccccc1NC(=O)/C=C/c1cccc([N+](=O)[O-])c1`?
aSyn UTR inh: 63*; BaF3 tox: 6; IEC-6 cytotox: -1; KLF5 inh: -16; APP 5UTR inh: 29; Ba/F3 V617F tox: 0

How did CCCCCCOc1ccc(N2C(=O)CC(N(CCc3ccc(S(N)(=O)=O)cc3)C(C)=O)C2=O)cc1 (stereo unspecified) do in these assays?
aSyn UTR inh: 7; BaF3 tox: 12; IEC-6 cytotox: -5; KLF5 inh: -17; APP 5UTR inh: 10; Ba/F3 V617F tox: -2

How did O=C(Oc1c(CN2CCOCC2)cc(Cl)c2cccnc12)c1cccs1 do in these assays?
aSyn UTR inh: 108*; BaF3 tox: 3; IEC-6 cytotox: 16; KLF5 inh: 8; APP 5UTR inh: 27; Ba/F3 V617F tox: 1

How did CC(C)CNC(=O)c1coc(=O)c(Br)c1 do in these assays?
aSyn UTR inh: -87; BaF3 tox: 0; IEC-6 cytotox: 5; KLF5 inh: 16; APP 5UTR inh: 47*; Ba/F3 V617F tox: -1

What do the screens show for `CCNC(=S)NNC(=O)c1ccccn1`?
aSyn UTR inh: 5; BaF3 tox: 6; IEC-6 cytotox: -11; KLF5 inh: 2; APP 5UTR inh: 10; Ba/F3 V617F tox: 3

What do the screens show for `Cc1ccc(NC(=O)CCc2nc3sc4c(c3c(=O)[nH]2)CCCC4)c(Br)c1`?
aSyn UTR inh: 16

How did CC(=O)C1=NN(c2ccccc2)C(c2ccc3c(c2)OCO3)N1c1ccc(N2CCOCC2)cc1 (stereo unspecified) do in these assays?
aSyn UTR inh: -8; BaF3 tox: 0; IEC-6 cytotox: -4; KLF5 inh: -4; APP 5UTR inh: -7; Ba/F3 V617F tox: 1

Results for Cc1ccc(C(NC(=O)C(C)C)c2cc([N+](=O)[O-])c3cccnc3c2O)cc1 (stereo unspecified) ?
aSyn UTR inh: -29; BaF3 tox: 2; IEC-6 cytotox: -2; KLF5 inh: -24; APP 5UTR inh: 2; Ba/F3 V617F tox: -6

Results for CCCCNc1nc(Cl)nc(Nc2ccc(C)cc2)n1 ?
aSyn UTR inh: -47

Results for COc1ccc(CNc2nc3ccccc3n2CCN2CCCCC2)cc1 ?
aSyn UTR inh: -22; BaF3 tox: -1; IEC-6 cytotox: 8; KLF5 inh: -26; APP 5UTR inh: -29; Ba/F3 V617F tox: 0

How did Clc1ccc(-c2cn(-c3ccccc3)c3[n+]2CCS3)cc1 do in these assays?
aSyn UTR inh: -21; BaF3 tox: 78*; IEC-6 cytotox: -2; KLF5 inh: -17; APP 5UTR inh: -12; Ba/F3 V617F tox: 54*

How did COc1ccccc1NCc1nnc(-c2ccccc2)o1 do in these assays?
aSyn UTR inh: -60; IEC-6 cytotox: -1; KLF5 inh: -59

Results for CCCN(CCC)CCCNC(=O)c1ccc(CS(=O)(=O)c2c(Cl)cccc2Cl)o1 ?
aSyn UTR inh: 16; IEC-6 cytotox: 0; KLF5 inh: -21

Results for CCCC(C(=O)Nc1cccc(S(=O)(=O)N2CCCC2)c1)c1ccccc1 (stereo unspecified) ?
aSyn UTR inh: 18

What do the screens show for `O=C(N/N=C/c1cc(Br)ccc1O)c1cccc(N2CCCC2=O)c1`?
aSyn UTR inh: 68*; BaF3 tox: 2; IEC-6 cytotox: 0; KLF5 inh: 14; APP 5UTR inh: 34; Ba/F3 V617F tox: 2

What do the screens show for `CC(C)N(C(=O)c1nn(C)c2c1CSc1ccccc1-2)C1CCCCC1`?
aSyn UTR inh: -6; IEC-6 cytotox: 0; KLF5 inh: -35

What do the screens show for `CC(=O)c1cc(C)ccc1OC(=O)CN1C(=O)c2ccccc2C1=O`?
aSyn UTR inh: 12; IEC-6 cytotox: -6; KLF5 inh: -22
